High-throughput results as filed in PubChem BioAssay.
Most compounds without a hit are left out; they make up all but 4.7% or so of the library.
D1 PAM = potentiators of human D1 dopamine receptor; P21728; HEK293 TREx D1 cells, calcium flux, dopamine EC20 potentiation; potentiation, % at 10 µM; 0.036% of 360,000 active; in the data active means potentiation above about 30%; further: 0% is about no effect
Target sequence (P21728 whole entry, looked up): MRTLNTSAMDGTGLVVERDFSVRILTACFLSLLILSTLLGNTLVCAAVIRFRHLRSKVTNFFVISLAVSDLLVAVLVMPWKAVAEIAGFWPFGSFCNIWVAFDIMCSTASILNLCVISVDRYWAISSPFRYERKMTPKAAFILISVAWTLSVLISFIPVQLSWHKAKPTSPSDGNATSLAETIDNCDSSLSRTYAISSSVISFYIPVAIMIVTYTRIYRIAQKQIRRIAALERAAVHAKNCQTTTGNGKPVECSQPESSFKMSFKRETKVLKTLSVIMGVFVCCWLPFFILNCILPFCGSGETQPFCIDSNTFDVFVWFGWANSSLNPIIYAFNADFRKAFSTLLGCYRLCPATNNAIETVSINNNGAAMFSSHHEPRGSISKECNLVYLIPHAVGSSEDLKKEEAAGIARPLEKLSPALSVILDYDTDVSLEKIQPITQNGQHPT
D1 ag = human D1 receptor agonism | AID 504660 | activation, % at 2 µM | 1% of 360,000 active | HEK293 T-REx D1 cells, calcium flux, agonist mode; further: 0% is about no effect
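Agonism was scored from calcium flux recorded over 180 s (1 read/s) after pintool compound addition, following a 10-cycle baseline. Cells were inducible force-coupled HEK293 TREx D1, plated overnight at 30 C and loaded with no-wash calcium dye.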
D1 antag = antagonists of human D1 dopamine receptor | P21728 | HEK293 TREx D1 cells, calcium flux, dopamine EC80; active compounds read low | activity change, negative = inhibition, % at 10 µM | 3.2% of 360,000 active | AID 504652; in the data active means activity change below about -30%; further: on the % scale 0 is the no-effect control and ±100 the full control effect
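Kinetic fluorescence of a calcium dye serves as the read-out. D1-expressing Hek293 Trex cells, induced overnight at 30 C, are exposed to compound for 180 s before an EC80 dopamine addition, then read 180 s further.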
TRHR agonist = agonists of human TRH receptor; P34981; TRHR cells, calcium flux fluo-8, FDSS agonist mode; activation, % at 2 µM; 0.18% of 360,000 active; AID 493084; further: 0% is about no effect
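TRHR-expressing cells loaded with fluo-8 calcium dye; 23 nL library compound pin-transferred, kinetic FDSS fluorescence (Ex 480/Em 530) recorded about 180 s for agonist-induced calcium release, before a 10 nM TRH EC20 addition for potentiator mode.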
TRHR PAM = TRH receptor (human) allosteric enhancement; 0.66% of 360,000 active; TRHR cells, fluo-8 calcium fluorescence, EC20 TRH enhancement; AID 493056; P34981; enhancement, % at 2 µM; in the data active means enhancement above about 30%; further: 0% is about no effect
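Enhancer read-out: after compound pinning and an initial kinetic agonist-mode read, an EC20 of TRH (10 nM final) was injected and fluo-8 calcium signal (Ex 480/Em 530) followed at 1 s/cycle for 100 cycles in TRHR-expressing cells.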
An asterisk follows results filed as active; x = no result shown; ! = not confirmed by another sample. Unless noted, no stated cut-off is given here; in the data, active means activation above about 30%; inactive means the rest.

SMILES	D1 PAM	D1 ag	D1 antag	TRHR agonist	TRHR PAM
C=CCc1cc(OC)ccc1OCC(O)CN1CCN(c2ccc(OC)cc2)CC1 (stereo unspecified)	-3	6	-7	0	6
O=S(=O)(c1cccc(-c2cn3ccccc3n2)c1)N1CCCCC1	-8	3	-47*	0	-2
Cc1cc(NC(=O)CSCC(=O)Nc2ccccc2OC(F)F)no1	0	1	3	0	2
Cc1cc(C)c2c(CC(=O)N(Cc3ccc(N(C)C)cc3)Cc3ccco3)coc2c1	3	2	5	0	-2
COC(=O)c1ccc(C(=O)Nc2ccc(C(C)C)cc2N)cc1	3	-2	-40*	0	1
O=C(NCC1(N2CCOCC2)CCCCC1)c1cccc(S(=O)(=O)Nc2ccc(F)cc2)c1	-2	2	11	1	-3
O=C(CN1C(=O)NC2(CCCC2)C1=O)OCc1ccc(Br)cc1	-4	1	-66*	0	12
COc1ccc(NC(=S)N2CCN(C(=O)c3ccco3)CC2)c(OC)c1	-7	2	-68*	1	-3
CC1CCN(CCCNC(=O)c2ccc3c(=O)n(Cc4ccc(Cl)cc4)c(=S)[nH]c3c2)CC1	-8	12	0	1	-7
O=C(COC(=O)c1cccc(S(=O)(=O)N2CCN(c3ccccc3)CC2)c1)NCC1CCCO1 (stereo unspecified)	-4	3	-34*	0	9
CC1CCCN(S(=O)(=O)c2ccc(NC(=O)CN3CCN(C)CC3)cc2)C1 (stereo unspecified)	5	5	-2	0	-5
C/C=C/c1ccc(OCC(=O)Nc2ccc(C(N)=O)cc2)c(OC)c1	-7	1	-53*	-1	-1
CCCn1c(NC(=O)CN2C(=O)NC3(CCCCC3)C2=O)nc2ccccc21	5	-1	12	0	-6
CN(CC(=O)NCc1ccc(Cl)cc1)S(=O)(=O)c1ccc2c(c1)c(=O)n(C)c(=O)n2C	4	0	-44*	0	24
CCN1C=C(Cc2ccc(F)cc2)C2=C(C1)C(c1ccc(F)cc1)C(C#N)=C(N)O2 (stereo unspecified)	-6	2	-55*	0	0
COc1cccc(NC(=O)C(=O)NCC(c2cccnc2)N2CCN(c3ccccc3)CC2)c1 (stereo unspecified)	6	-1	-4	0	8
COc1ccc(CC2(CO)CCN(S(=O)(=O)c3c(C)nn(C)c3Cl)CC2)cc1	-7	13	-14	-3	3
Cc1ccc(-c2[nH]c3cc(C(N)=O)ccc3c(=O)c2O)cc1	-7	2	-36*	1	10
Cc1ccccc1-c1nn2c(=O)cc(CN3CCN(C(=O)/C=C/c4ccccc4)CC3)nc2s1	-6	-1	-32*	-1	-1
COc1ccc(CNC(=O)C2CCN(C(=O)c3csc(Nc4ccc(C)cc4)n3)CC2)cc1	0	1	0	-1	6
CCOC(=O)c1cc(NC(=O)N(CC)CC)c(C)nc1C	-1	2	10	-1	20
CC(C)Cn1cc(C(=O)NCCCN2CCCC2=O)c2c3ccccc3n(C)c2c1=O	2	-1	-30*	-1	0
Cc1cccc(OCC(=O)NCc2cc(C)nc3ccccc23)c1	-6	13	-34*	9	5
Cc1cc(C)cc(N(CC(=O)NC2CCCCC2)C(=O)c2ccc(C)s2)c1	-4	0	-33*	0	-6
COc1ccc2nc(NC(=O)C3CCN(C(=O)c4ccco4)CC3)sc2c1	-11	5	1	0	-2
SMILES	D1 PAM	D1 ag	D1 antag	TRHR agonist	TRHR PAM
Cc1ccc2c(CC(=O)N(Cc3ccc(Cl)cc3)Cc3ccco3)coc2c1	-1	33*	-22	-1	7
CCN(CC)c1cc(C)c2cc(NC(=O)/C=C/c3cc(OC)c(OC)c(OC)c3)ccc2n1	0	0	-11	0	-5
O=C(COc1ccc(Br)cc1CNCCc1ccccc1)NCc1ccccc1	-8	28	x	2	-3
COc1ccc(OC)c(-c2c3cc(O)c(=O)cc-3oc3cc(O)c(O)cc23)c1	-2	44*	0	16	25
CC(CNC(=O)c1cc(-c2ccccc2)n[nH]1)c1ccccc1 (stereo unspecified)	-3	0	-51*	0	-2
COc1ccc(C2N3CC4(C)CN2CC(C)(C3)C4)cc1OC (stereo unspecified)	4	2	-36*	0	6
CCN1CCN(CCCNC(=O)Cn2c(-c3cccs3)cc3cc(Cl)ccc32)CC1	-5	17	-14	1	-2
CCc1ccc(CNC(=O)Cn2nc(C)n3c(cc4cc(C)ccc43)c2=O)cc1	2	0	-2	0	14
COc1ccc(C(=O)C(OC(=O)c2ccc(C)c(NC(C)=O)c2)c2ccccc2)cc1 (stereo unspecified)	6	1	2	2	14
COc1ccccc1NC(=O)COC(=O)Cc1c[nH]c2ccccc12	-3	3	10	-2	-1
Cc1ccc(NC(=O)CCNS(=O)(=O)c2ccc(Br)s2)cc1	6	0	7	-1	4
NCCOc1ccccc1Cc1ccccc1	-24	62*	-55*	-1	7
Cc1ccc(C)c(NC(=O)N2CCC(N3CCN(Cc4ccc(F)cc4)C(=O)C3=O)CC2)c1	0	2	0	-2	1
COc1ccc(NC(=O)CSc2ncnc3c2nnn3-c2ccc(F)cc2)c(OC)c1	-4	2	-34*	1	-5
O=c1oc2ccccc2cc1-c1nc(-c2ccccc2)no1	-4	2	3	0	-3
Cn1c(=O)c2c(nc(CN3CCN(Cc4ccccc4)CC3)n2Cc2cccc(Cl)c2)n(C)c1=O	-14	40*	1	-1	-3
CCOc1cc(C(=O)NCc2ccc3c(c2)CCN3C(=O)c2ccc(F)cc2)cc(OCC)c1OCC	-2	3	-19	0	-2
Cc1ccc(Cl)cc1N1CCN(C(=O)c2cc3c(=O)n(C)c4ccccc4c3n2C)CC1	x	3	-36*	2	-2
CCOC(=O)C1CCCN(CC(=O)Nc2cc(C)cc(C)c2)C1 (stereo unspecified)	-3	3	-40*	-1	-10
O=C1CN(C(=O)c2cccc(S(=O)(=O)N3CCCC3)c2)c2ccccc2N1	-1	1	14	0	41*
Cc1cccc(NC(=O)c2cccc(NC(=O)Cc3cccs3)c2)c1	-7	5	-48*	1	-2
CC(C)(C)C(=O)N1CCN(c2c(Cl)cccc2[N+](=O)[O-])CC1	-6	2	-52*	-1	21
COc1ccc(CCCc2nnc(SCC(=O)Nc3cccc(C)c3)o2)cc1	-3	46*!	-43*!	-1	8
